The target in assay [1] is Estrogen receptor (Homo sapiens) (UniProt P03372). Briefly: CCTE_Deisenroth_AIME_384WELL_LUC_Inactive: CCTE's 384-well Estrogen Receptor Transactivation Assay without AIME metabolic competence (ERTA luciferase; metabolism negative), Deisenroth Lab (AID 2284038; active = hit-call score of the fitted dose curve at least 0.9, where 1 is the maximum;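 also: VM7Luc4E2 breast cells given medium preincubated 2 h with S9-free microspheres; hits raise estrogen receptor luciferase signal so potencies reflect agonists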). In short, it runs like this:
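Metabolism-negative mode: AIME lids stamped in alginate-water, no hepatic S9. 2 h chemical incubation → medium onto VM7Luc4E2 ERTA, 24 h. Readout luciferase luminescence; gain-of-signal fit vs 17beta-estradiol. Conc. 0.002 - 200 uM.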

Assay [2] in a line: CCTE_Deisenroth_AIME_384WELL_CTox_Inactive: Cytotoxicity Assessment (CTOX) in CCTE's 384-well Estrogen Receptor Transactivation Assay without AIME metabolic competence (metabolism negative), Deisenroth Lab (AID 2284039; active = hit-call score of the fitted dose curve at least 0.9, where 1 is the maximum;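 also: cell viability via live-cell protease substrate cleaved to fluorescent probe; cells exposed 24 h to medium preincubated 2 h with alginate-water beads without S9; loss of fluorescence signal means loss of viability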). In a few lines:
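Metabolism-negative arm: chemicals (10-point, 0.002 - 200 uM) preincubated 2 h with alginate-water lids, medium moved onto VM7Luc4E2 cells for 24 h. Fluorescent live-cell protease readout; bidirectional curve fit.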

For assay [3], the target named is Estrogen receptor (Homo sapiens) (UniProt P03372). The assay can be described thus: CCTE_Deisenroth_AIME_384WELL_LUC_Shift: CCTE's 384-well Estrogen Receptor Transactivation Assay with AIME metabolic competence data shift (ERTA luciferase; difference in metabolism positive and negative), Deisenroth Lab (AID 2284041).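 Also: shift is response with S9 minus without S9 so positive means metabolism raised ER signal.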 In a few lines: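 Chemicals (0.002–200 uM, 10 points) pre-incubated 2 h with alginate-encapsulated induced male Sprague Dawley rat liver S9 or S9-free, then medium applied 24 h to VM7Luc4E2 cells; luciferase. Endpoint is per-concentration difference, S9-positive minus negative.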

A short description of assay [4]: CCTE_Shafer_MEA_dev_firing_rate_mean: CCTE's Neural Network Formation Assay for Mean Firing Rate, Shafer Lab (AID 2284031). In a few lines: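 Extracellular spike frequency, AUC over DIV 5–12 recordings, in rat cortical neuron MEA cultures dosed from plating; loss direction vs DMSO.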
Assay [5] is described as follows: CCTE_Shafer_MEA_dev_per_burst_spike_percent: CCTE's Neural Network Formation Assay for Percent of Spikes in a Burst, Shafer Lab (AID 2284032). In short, it runs like this: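 Value is trapezoidal AUC over recordings on days 5, 7, 9 and 12 of the well-mean fraction of spikes falling in single-electrode bursts; rat cortical cultures exposed continuously from plating, treatment renewed DIV 5 and 9, fitted downward against DMSO.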

Assay [6] in a line: CCTE_Shafer_MEA_dev_active_electrodes_number: CCTE's Neural Network Formation Assay for Number of Active Electrodes, Shafer Lab (AID 2284040; active = hit-call score of the fitted dose curve at least 0.9, where 1 is the maximum). In a few lines: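 Developing rat cortical networks on MEAs, exposed DIV 0–12. Value is the AUC of active-electrode counts (≥5 spikes/min) from days 5, 7, 9, 12, relative to DMSO.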
Assay [7] in a line: CCTE_Shafer_MEA_dev_burst_rate: CCTE's Neural Network Formation Assay for Burst Rate, Shafer Lab (AID 2284042). In short, it runs like this: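 Cells plated, treated day 0; recorded DIV 5, 7, 9, 12; fed and re-treated DIV 5, 9. Endpoint: bursts per recording time, active-electrode well mean, trapezoidal AUC, fitted in decreasing direction against DMSO baseline.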
A short description of assay [8]: CCTE_Shafer_MEA_dev_bursting_electrodes_number: CCTE's Neural Network Formation Assay for Number of Bursting Electrodes, Shafer Lab (AID 2284043; active = hit-call score of the fitted dose curve at least 0.9, where 1 is the maximum;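 as to AC50: potency is for loss of bursting electrodes relative to DMSO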). In short, it runs like this:
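Rat cortical primary neurons, 48-well MEA, 16 electrodes/well; dosing DIV 0–12, re-dosed with full media change DIV 5, 9. Recordings DIV 5/7/9/12, AxIS adaptive spike detector; bursting electrode = ≥1 burst/2 min. AUC across days; loss of signal vs DMSO.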

Assay [9] can be described thus: CCTE_Shafer_MEA_dev_per_burst_interspike_interval: CCTE's Neural Network Formation Assay for Burst Interspike Interval, Shafer Lab (AID 2284044). In a few lines:
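Neurons from rat cortex plated onto PEI-coated MEA wells with laminin […] at 1.5 x 10^5 cells/well, then treated from day 0. Media and compound fully replaced on DIV 5 and 9. Extracellular spontaneous firing recorded four times; interspike interval per burst summarised as AUC.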

Assay [10] is described as follows: CCTE_Shafer_MEA_dev_burst_duration_mean: CCTE's Neural Network Formation Assay for Mean Burst Duration, Shafer Lab (AID 2284045). In short, it runs like this: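 Rat cortical cultures, 1.5 x 10^5 cells/well with laminin drop; continuous dosing days 0–12, media plus treatment refreshed DIV 5, 9. AxIS adaptive spike detection; mean single-electrode burst duration, AUC over four recordings, negative direction vs DMSO.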

Assay [11] is described as follows: CCTE_Shafer_MEA_dev_interburst_interval_mean: CCTE's Neural Network Formation Assay for Mean Interburst Interval, Shafer Lab (AID 2284046).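 Also: curve fitted for decrease in interburst interval relative to DMSO.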 In short, it runs like this: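 Developing rat cortical networks on 48-well MEAs receive compound from the day of plating. Burst intervals from each active electrode are averaged per well, and AUC over the recording days is fitted in the negative direction against DMSO.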

A short description of assay [12]: CCTE_Shafer_MEA_dev_inter_network_spike_interval_mean: CCTE's Neural Network Formation Assay for Mean Inter-network Spike Interval, Shafer Lab (AID 2284047). In a few lines: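 Rat cortical cultures, 1.5 x 10^5 cells/well on 48-well MEA plates; continuous exposure days 0–12, medium and compound refreshed DIV 5, 9. Mean time between consecutive network-spike peaks; AUC across DIV 5/7/9/12; DMSO baseline, negative fitting direction.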

Assay [13] is described as follows: CCTE_Shafer_MEA_dev_network_spike_number: CCTE's Neural Network Formation Assay for Number of Network Spikes, Shafer Lab (AID 2284048).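 Also: synchronized bursts across electrodes counted on days 5 7 9 12 and integrated as AUC.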 In a few lines: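 Rat cortical primary cultures on 48-well MEA (16 electrodes/well); continuous exposure DIV 0–12, full medium and treatment exchange DIV 5, 9. Readout: network spike count, AxIS adaptive detection, recordings DIV 5/7/9/12 collapsed to AUC; loss-of-signal fit, DMSO baseline.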

Assay [14] in a line: CCTE_Shafer_MEA_dev_network_spike_peak: CCTE's Neural Network Formation Assay for Mean Number of Electrodes in Network Spike, Shafer Lab (AID 2284049).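 As to AC50: fitted for loss of signal meaning fewer electrodes in network spikes than DMSO.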 In a few lines:
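Network-spike peak electrode count from recordings on days 5, 7, 9 and 12 was combined as trapezoidal area under the curve. Rat cortical cultures were treated continuously from plating, with compound renewed at each feed (DIV 5, 9); fits versus DMSO.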

Assay [15] can be described thus: CCTE_Shafer_MEA_dev_spike_duration_mean: CCTE's Neural Network Formation Assay for Mean Spike Duration, Shafer Lab (AID 2284051). In short, it runs like this: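 Readout is the average length of network spikes, clustered firing across electrodes, summed over DIV 5, 7, 9 and 12 as area under the curve. Neurons from rat cortex developed networks on MEA plates under continuous 12-day exposure.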

Assay [16] can be described thus: CCTE_Shafer_MEA_dev_network_spike_duration_std: CCTE's Neural Network Formation Assay for Standard Deviation of Network Spike Duration, Shafer Lab (AID 2284052).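 Also: hits are decreases in network spike duration SD versus DMSO vehicle.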 In short, it runs like this: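 Read-out is the trapezoidal area-under-the-curve across recordings made on days 5, 7, 9 and 12, fitted in the negative direction against DMSO baseline. Neurons were primary rat cortical cells treated from day 0, with treatment renewed at each feed.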

Assay [17] in a line: CCTE_Shafer_MEA_dev_per_network_spike_spike_number_mean: CCTE's Neural Network Formation Assay for Mean Number of Spikes in a Network Spike, Shafer Lab (AID 2284053). In a few lines:
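Continuous twelve-day exposure of developing rat cortical networks grown over 16 microelectrodes per well; spontaneous firing is captured at four time points, and the per-network-spike spike number is integrated over development by trapezoidal AUC.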

The nature of assay [18]: CCTE_Shafer_MEA_dev_per_network_spike_spike_percent: CCTE's Neural Network Formation Assay for Percent of Spikes in a Network Spike, Shafer Lab (AID 2284054). In a few lines:
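Read-out: percent of spikes falling in a 0.05 s window at network-spike peak, from spontaneous MEA recordings on days 5, 7, 9 and 12; trapezoidal AUC; loss of signal versus DMSO. Rat cortical cultures, compound present throughout.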

Results filed as inconclusive are left out. Calls of active or inactive are those of the source. The calls were made as follows, unless noted: active = hit-call score of the fitted dose curve at least 0.9, where 1 is the maximum; inactive = score below 0.9.

Chain of Estrogen receptor (Homo sapiens) (P03372 whole entry, looked up): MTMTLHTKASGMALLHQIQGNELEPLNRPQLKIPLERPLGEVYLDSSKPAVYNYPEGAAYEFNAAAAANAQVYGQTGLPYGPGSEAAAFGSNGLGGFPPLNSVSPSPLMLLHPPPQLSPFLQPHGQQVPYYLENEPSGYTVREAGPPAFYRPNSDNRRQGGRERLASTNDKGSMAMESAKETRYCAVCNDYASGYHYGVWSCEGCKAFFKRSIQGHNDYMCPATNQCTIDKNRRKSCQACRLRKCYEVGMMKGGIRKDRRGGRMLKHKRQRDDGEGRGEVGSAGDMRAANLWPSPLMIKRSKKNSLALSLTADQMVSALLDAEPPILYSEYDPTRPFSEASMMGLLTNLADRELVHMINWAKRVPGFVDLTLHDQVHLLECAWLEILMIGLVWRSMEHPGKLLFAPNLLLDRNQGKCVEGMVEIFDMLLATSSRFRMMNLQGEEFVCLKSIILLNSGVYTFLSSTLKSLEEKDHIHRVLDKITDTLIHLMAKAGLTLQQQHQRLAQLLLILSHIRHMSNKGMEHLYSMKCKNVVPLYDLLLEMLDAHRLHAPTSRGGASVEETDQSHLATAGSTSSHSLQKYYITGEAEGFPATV

In the case of `CN(C)C(=O)Nc1ccccc1`, the compound was called inactive in assay [1], in [2] and in assay [3].
For the compound `CC(CCO)CC(C)(C)C` (stereo not drawn), the compound was classed as inactive in [1], in assay [2] and in [3].
For the compound `N#CCCNCCC#N`, the outcome in [4], in assay [5], in assay [6], in [7], in assay [8] and in [9] was inactive. The call in assay [10], in [11], in assay [12], in [13], in assay [14] and in [15] was inactive. Further, the outcome in assay [16], in [17] and in assay [18] was inactive.
Broadly, the AC50 is the midpoint of the concentration-response curve, whichever way the signal moves. For `CC(C)Cc1ccc(C(C)C(=O)O)cc1` (stereo not drawn), the outcome in assay [4], in assay [5], in [6], in assay [7], in assay [9] and in assay [10] was inactive. The call in assay [12], in assay [13], in assay [15], in assay [16] and in [17] was inactive. For the same compound, the AC50 is 2.98 µM (active) in [8], 0.962 µM (active) in assay [11], 15 µM (active) in assay [14] and 15 µM (active) in [18].
As to `CC(C)N(c1ccccc1)C(C)C`, the outcome in assay [1], in assay [2] and in assay [3] was inactive.
As to `c1ccc2scnc2c1`, the outcome in assay [4], in assay [5], in assay [1], in assay [6], in assay [3] and in assay [7] was inactive. Moreover, the compound was classed as inactive in [9], in assay [10], in assay [11], in [12], in assay [13] and in assay [14]. Further, the result in assay [15], in assay [16], in assay [17] and in [18] was inactive.
For the compound `NC(N)=S`, the call in assay [1], in assay [2] and in [3] was inactive.
Take `CCCCC(CC)COC(=O)COc1ccc(Cl)cc1C` (stereo not drawn): the outcome in [4], in assay [5], in assay [6], in [7], in assay [8] and in [9] was inactive. Also, the outcome in assay [10], in assay [11], in assay [12], in [13], in assay [14] and in [15] was inactive. For the same compound, the call in [16], in [17] and in assay [18] was inactive.

Values taken from PubChem BioAssay (EPA / NIEHS).
